{"source": "PubChem BioAssay AID1851", "about": "(National Center for Advancing Translational Sciences (NCATS), 2009)", "note": "About 2,600 (16%) of roughly 16,000 compounds were called active. About 20% were inconclusive and are not listed. These entries were drawn from the full list. Values without a mark were called inactive. The call rests on the fitted dose curve; in most records, active means well fitted curve in the direction sought with a large enough effect; inconclusive means small, poorly fitted or top-dose-only effect, or effect the other way; inactive means no such curve, though single readings can be large or run the other way. On the % scale 0 is the no-effect control and ±100 the full control effect."}
{"biological_target": "Cytochrome P450 2D6 (Homo sapiens) (UniProt P10635)", "sequence (P10635 whole entry, looked up)": "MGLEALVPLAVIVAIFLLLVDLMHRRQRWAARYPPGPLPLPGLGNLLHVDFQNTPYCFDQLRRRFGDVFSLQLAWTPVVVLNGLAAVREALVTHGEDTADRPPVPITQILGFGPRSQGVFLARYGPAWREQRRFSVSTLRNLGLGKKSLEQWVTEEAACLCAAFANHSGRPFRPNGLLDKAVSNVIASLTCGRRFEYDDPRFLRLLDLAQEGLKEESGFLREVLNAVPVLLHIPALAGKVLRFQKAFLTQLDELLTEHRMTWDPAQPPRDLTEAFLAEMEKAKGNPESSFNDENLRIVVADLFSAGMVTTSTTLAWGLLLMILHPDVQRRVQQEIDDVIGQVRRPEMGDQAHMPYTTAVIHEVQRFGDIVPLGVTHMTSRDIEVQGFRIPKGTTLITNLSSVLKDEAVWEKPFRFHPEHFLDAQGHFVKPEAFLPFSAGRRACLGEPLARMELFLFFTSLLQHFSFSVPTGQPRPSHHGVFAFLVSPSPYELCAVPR", "assay": "Cytochrome panel assay with activity outcomes", "conditions": "recombinant CYP, pro-luciferin dealkylation, luminescence, p450-cyp2d6; series mostly up to 57.1 µM"}
{"compound": "C/C(=N\\NC(N)=O)c1ccc(Cl)cc1", "AC50": "inactive"}
{"compound": "CCOC(=O)c1cnc2c(cnn2CC)c1NN=C(C)C", "AC50": "inactive"}
{"compound": "Cc1nn(-c2ccccc2)c(-c2ccccc2)c1C(=O)O", "AC50": "inactive"}
{"compound": "S=C(S)O[C@@H]1C[C@@H]2C[C@H]1[C@@H]1CCC[C@H]21", "AC50": "inactive"}
{"compound": "O=c1c(C=Nc2cccc(C(F)(F)F)c2)c[nH]n1-c1cccc(Cl)n1", "AC50": "inactive"}
{"compound": "CCCCCCCCCCCCCCCCCC(=O)O[C@H](CC(=O)O)C[N+](C)(C)C", "AC50": "inactive"}
{"compound": "O=C(OCc1ccccc1)/C(=C/c1ccc(Cl)cc1)NC(=O)c1ccccc1Cl", "AC50": "inactive"}
{"compound": "CCNc1ncc2nc(-c3cccs3)c(=O)n(C)c2n1", "AC50": "inactive"}
{"compound": "c1ccc(CNc2ncncc2-c2ccoc2)cc1", "AC50": "20 µM (active)"}
{"compound": "Cc1cc(NC(=S)NC(=O)CC(C)C)ccc1Br", "AC50": "inactive"}
{"compound": "CC(C)Oc1cccc(C(=O)NC(=S)N2CCN(c3ccc(C(F)(F)F)cc3[N+](=O)[O-])CC2)c1", "AC50": "inactive"}
{"compound": "CCC(Sc1ncccc1C(=O)O)C(=O)N1CCOCC1", "note": "(stereo not given)", "AC50": "inactive"}
{"compound": "Nc1cc(Cl)ccc1Oc1ccc(Cl)cc1", "AC50": "15.8 µM (active)"}
{"compound": "Nc1ccc(C(=O)N/N=C/c2ccccc2)cc1", "AC50": "inactive"}
{"compound": "CCOC(=O)c1c(C)c(C)n2c1NC(=O)C2", "activity, negative = inhibition": "-4.83% [at 11.4 µM]"}
{"compound": "CCNc1ncc2nc(-c3ccc(Cl)cc3)c(=O)n(C3CC3)c2n1", "AC50": "inactive"}
{"compound": "COc1ccccc1CNc1cc(-c2ccoc2)ncn1", "AC50": "15.8 µM (active)"}
{"compound": "N/N=C1/CC(=O)NC(=O)N1", "activity, negative = inhibition": "-6.83% [at 11.4 µM]"}
{"compound": "Nc1c(C(=O)NCc2ccccc2)sc2nc3c(cc12)C(=O)CCC3", "AC50": "inactive"}
{"compound": "CSc1ccc(CNc2ccc(Cl)cc2)cc1", "AC50": "inactive"}
{"compound": "N#Cc1nc(-c2ccc(OCc3ccccc3)cc2)oc1NCCN1CCOCC1", "AC50": "inactive"}
{"compound": "O=C(O)c1cc(C(=O)C(=O)c2cc(C(=O)O)c(O)c3ccccc23)c2ccccc2c1O", "activity, negative = inhibition": "-0.777% [at 11.4 µM]"}
{"compound": "COc1ccc(-c2nc(C#N)c(N3CCC(C(N)=O)CC3)o2)cc1OC", "AC50": "inactive"}
{"compound": "CCN1CCN(C(=O)N[C@H](C(=O)N[C@@H]2C(=O)N3C(C(=O)O)=C(CSc4nnnn4C)CS[C@@H]23)c2ccc(O)cc2)C(=O)C1=O", "AC50": "inactive"}
{"compound": "N#Cc1cccc(-c2nccc(NCc3ccccc3)n2)c1", "AC50": "7.94 µM (active)"}
{"compound": "CC(C)=C1C(=O)NN(c2ccc(F)c(Cl)c2)C1=O", "AC50": "inactive"}
{"compound": "COc1cc2cc(CN(CCCO)S(=O)(=O)c3ccccc3Cl)c(=O)[nH]c2cc1OC", "AC50": "inactive"}
{"compound": "CCOC(=O)c1ccc(Nc2nc(C(=O)OCC)nc3ccccc23)cc1", "AC50": "3.98 µM (active)"}
{"compound": "CC(C)=CCc1c(C)nc2ccccc2c1C(=O)O", "AC50": "inactive"}
{"compound": "COc1ccc2[nH]c(C(=O)c3ccccc3)cc2c1", "AC50": "inactive"}
{"compound": "COC(=O)C(Cc1c[nH]c2ccccc12)NC(=O)C(C)C", "note": "(stereo not given)", "AC50": "inactive"}
{"compound": "Cn1c(/C=N/NC(=O)c2ccccc2Br)nc2ccccc21", "AC50": "inactive"}
{"compound": "Cc1cc(C(=O)CSC(=S)SC(C)(C)C)ccc1Cl", "activity, negative = inhibition": "-0.319% [at 11.4 µM]"}
{"compound": "CCNc1ncc2nc(CCc3ccccc3)c(=O)n(Cc3ccc(F)cc3)c2n1", "AC50": "inactive"}
{"compound": "COc1ccc(Oc2ncc3nc(-c4cccs4)c(=O)n(-c4ccccc4)c3n2)cc1", "AC50": "inactive"}
{"compound": "Cc1ccc(-c2cccc(OC(=O)c3ccccc3F)c2)cc1", "AC50": "inactive"}
{"compound": "O=C(NCCCn1ccnc1)Nc1ccc(Cl)cc1", "AC50": "1.58 µM (active)"}
{"compound": "Nc1ncnc2c1ncn2[C@H]1O[C@@H](C(=O)OCCO)[C@@H](O)[C@H]1O", "activity, negative = inhibition": "17% [at 11.4 µM]"}
{"compound": "N#CCCn1c(=O)c(-c2cc(F)cc(F)c2)nc2cnc(N3CCOCC3)nc21", "AC50": "inactive"}
{"compound": "CCN1CCN(C(c2ccccn2)c2c(NC(=O)c3ccccc3)sc(C)c2C)CC1", "note": "(stereo not given)", "AC50": "14.1 µM (active)"}
{"compound": "N#CCCn1c(=O)c(-c2cccs2)nc2cnc(Nc3ccccc3)nc21", "AC50": "inactive"}
{"compound": "Cn1cccc1C(=O)N1CCC2(CC1)CN(C(=O)Nc1ccccc1)C2", "AC50": "inactive"}
{"compound": "CCCc1c(O)c2ccccc2n(-c2ccccc2)c1=O", "AC50": "inactive"}
{"compound": "O=C(N/C(=C\\c1cccnc1)C(=O)N1CCOCC1)c1cccc(Br)c1", "AC50": "inactive"}
{"compound": "CN(Cc1ccco1)c1cc(-c2cccc(C#N)c2)ncn1", "AC50": "inactive"}
{"compound": "COc1ccc(/C(O)=C2/C(=O)C(=O)N(CCN3CCOCC3)C2c2ccc(C)cc2)cc1", "note": "(stereo not given)", "AC50": "inactive"}
{"compound": "CN1CCC(N(C)C(=O)CCc2nc3ccccc3c(=O)[nH]2)CC1", "AC50": "inactive"}
{"compound": "CN(C)Cc1ccccc1-c1ccc2ncnc(N(C)Cc3ccco3)c2c1", "AC50": "2 µM (active)"}
{"compound": "CCOC(=O)c1c(C)nc2sc3c(=O)n(-c4ccc(C)cc4)cnc3c2c1-c1ccc(OC)cc1", "AC50": "inactive"}
{"compound": "Cc1cc(C)n2nc(SCC(=O)N/N=C/c3ccccc3F)nc2n1", "AC50": "inactive"}
{"compound": "CN(c1ccc(C(=O)NCc2ccccn2)cc1)S(C)(=O)=O", "AC50": "inactive"}
{"compound": "COc1ccccc1CNc1ncncc1-c1ccoc1", "AC50": "20 µM (active)"}
{"compound": "COc1ccccc1-c1cc(N(C)Cc2ccco2)ncn1", "AC50": "12.6 µM (active)"}
{"compound": "O=C1NC(=O)C(c2ccccc2[N+](=O)[O-])=C1Nc1ccc(O)c(Cl)c1", "AC50": "inactive"}
{"compound": "Nc1nc(=O)c2[nH]cnc2n1O", "activity, negative = inhibition": "-6.92% [at 11.4 µM]"}
{"compound": "Cc1cccc(CNc2nc(-c3ccccc3CN(C)C)nc3ccccc23)c1", "AC50": "12.6 µM (active)"}
{"compound": "Cc1ccc(/C=C2\\OC(=O)c3ccccc32)cc1", "AC50": "inactive"}
{"compound": "O=C(NC1CCCC1)C1CC(c2ccc(F)cc2)=NO1", "note": "(stereo not given)", "AC50": "inactive"}
{"compound": "COc1ccc(CN2C(=O)c3ccccc3C(/C=N\\OCc3ccc(F)cc3)C2=O)cc1", "note": "(stereo not given)", "AC50": "inactive"}
{"compound": "CCNC(=S)NNC(=O)c1cc(CC(C)C)nc2ccccc12", "AC50": "inactive"}
{"compound": "O=C(c1cn(-c2ccccc2)nc1-c1cccs1)N1CCOCC1", "AC50": "inactive"}
{"compound": "COc1ccc(COC(=O)N/N=C(\\C)CC(=O)Nc2c(C)cc(C)cc2C)cc1", "AC50": "inactive"}
{"compound": "COc1ccc(Cc2nnc(NC(=O)c3cccc([N+](=O)[O-])c3C)s2)cc1", "AC50": "inactive"}
{"compound": "CCOc1cc2[nH]c(=O)n(CCC(=O)NCc3ccc(OC)cc3)c(=O)c2cc1OCC", "AC50": "inactive"}
{"compound": "Cc1cc(=O)c2ccccc2[nH]1", "AC50": "inactive"}
{"compound": "c1ccc(SCc2nc3ccccc3[nH]2)cc1", "AC50": "10 µM (active)"}
{"compound": "CC(/C=C/c1ccco1)=N/NC(=O)c1ccccc1Cl", "AC50": "inactive"}
{"compound": "COc1ccc(Oc2ncc3nc(-c4ccc(F)cc4)c(=O)n(Cc4cccs4)c3n2)cc1", "AC50": "inactive"}
{"compound": "CCOc1ccc(Cl)cc1CNCCNCC(C)O", "note": "(stereo not given)", "AC50": "3.16 µM (active)"}
{"compound": "CCCn1nnc(NC(=O)c2ccc(-c3cccc(Cl)c3)o2)n1", "AC50": "inactive"}
{"compound": "Cc1ccccc1C(=O)c1cccn1CC(=O)NCc1ccco1", "AC50": "inactive"}
{"compound": "O=c1c(-c2ccccc2)nc2cnc(N3CCOCC3)nc2n1CCc1ccccc1", "AC50": "inactive"}
{"compound": "COc1ccc(N=Cc2ccc(CNS(=O)(=O)c3ccc(Cl)cc3)o2)cc1", "AC50": "inactive"}
{"compound": "Cc1ccc(S(=O)(=O)c2nc(S(=O)(=O)c3ccc(C)cc3)c(NCc3ccco3)s2)cc1", "AC50": "inactive"}
{"compound": "Cc1nc(-n2[nH]c3c(c2=O)CCCC3)[nH]c(=O)c1Cc1ccccc1", "AC50": "inactive"}
{"compound": "C/C(=N\\Nc1nc(N)cc(Cl)n1)c1cccc([N+](=O)[O-])c1", "AC50": "inactive"}
{"compound": "CC(C)CNC(=S)N1CCN(C)CC1", "AC50": "inactive"}
{"compound": "CC(CO)(CO)N=Cc1cc(I)cc(I)c1O", "activity, negative = inhibition": "3.56% [at 11.4 µM]"}
{"compound": "COc1cccc(Nc2nc(-c3ccc(O)cc3)cs2)c1", "AC50": "8.91 µM (active)"}
{"compound": "CO[C@]1(NC(=O)CSCC#N)C(=O)N2C(C(=O)O)=C(CSc3nnnn3C)CS[C@H]21", "AC50": "inactive"}
{"compound": "CCOC(=O)C1=C(C)C(c2ccccc2OC)NC(=S)N1", "note": "(stereo not given)", "AC50": "inactive"}
{"compound": "O=C1c2ccccc2-c2ccc(N(Cc3ccc(Br)cc3)Cc3ccc(Br)cc3)cc21", "activity, negative = inhibition": "-1.8% [at 11.4 µM]"}
{"compound": "S=c1nc(-c2ccccc2)oc2c1CCCC2", "AC50": "inactive"}
{"compound": "Nc1ccn([C@@H]2CC[C@H](CO)O2)c(=O)n1", "AC50": "inactive"}
{"compound": "O=C(OCn1ncc(Cl)c(Cl)c1=O)c1cccc(C(F)(F)F)c1", "AC50": "inactive"}
{"compound": "C=CCNC(=S)Nc1ccc2nc(C)c(C)nc2c1", "AC50": "inactive"}
{"compound": "CCn1c(=O)cc(OCC(=O)Nc2cccnc2)c2ccccc21", "AC50": "6.31 µM (active)"}
{"compound": "COCCn1c(=O)c(-c2cccc(Cl)c2)nc2cncnc21", "AC50": "inactive"}
{"compound": "CC(=O)Nc1ccc(NC(=O)C2CCN(S(=O)(=O)c3cccc4nonc34)CC2)cc1", "AC50": "inactive"}
{"compound": "COc1ccc(OC)c(C(=O)CN2C(=O)NC(C)(c3ccccc3)C2=O)c1", "note": "(stereo not given)", "AC50": "inactive"}
{"compound": "CN(C)c1ncc2nc(-c3ccc(F)cc3)c(=O)n(C)c2n1", "AC50": "inactive"}
{"compound": "CC(=O)N(NC(=O)c1ccccc1Cl)C1CC(=O)N(c2ccc(C)cc2)C1=O", "note": "(stereo not given)", "AC50": "inactive"}
{"compound": "CCCCCCCCC[n+]1cccc2c3ccccc3ccc21", "AC50": "0.0708 µM (active)"}
{"compound": "Cc1ccc(OCC(O)CNC(=O)c2ccccc2C(=O)O)cc1", "note": "(stereo not given)", "AC50": "inactive"}
{"compound": "CCOC(=O)c1cnn(-c2nc(-c3cccc(F)c3)cs2)c1C(F)(F)F", "AC50": "inactive"}
{"compound": "Cc1ccc(S(=O)(=O)N[C@H](CO)C(=O)O)cc1", "activity, negative = inhibition": "1.97% [at 11.4 µM]"}
{"compound": "CCOC(=O)CCCNC(=O)CCCNC(=O)C(c1ccccc1)c1ccccc1", "AC50": "0.891 µM (active)"}
{"compound": "COc1ccc(-c2ccc(=N)n(CCCC(=O)O)n2)cc1", "AC50": "3.98 µM (active)"}
{"compound": "CC(C)NC(=O)N1CCCC2(CCN(C(=O)c3cc(C(F)(F)F)cc(C(F)(F)F)c3)CC2)C1", "AC50": "inactive"}
{"compound": "CCc1nnc(SCc2ccc(OC(C)C)cc2)n1N", "AC50": "inactive"}
